Results taken from PubChem BioAssay AID1159580 (chemical genetic matrix, 2015).
About 2,000 (36%) of roughly 5,500 compounds were called active. Another 18% or so got no clear call; they are omitted. Cut-off read from the data, not from the text of the source: active = normalized growth mostly below about 0.91 (no sharp cut-off); inconclusive = no clear call, values can overlap the other calls; inactive = mostly above about 0.92. Some of the results follow.

Assay: chemical genetic growth profiling, strain panel (AID 1159580);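 note: tested at 20 µM; growth read once vehicle control cultures reached saturation at 30 °C; 1 = growth at the plate median or of vehicle wells; lower values mean less growth of the strain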
Conditions: growth OD

Measured: normalized growth

O=c1[nH]c(=O)n(C2C[C@H](O)[C@@H](CO)O2)cc1C(F)(F)F (stereo partly specified)
inactive: S. cerevisiae deletion strains, locus YKL009W, strain mrt4, hits give low values 0.981 | S. cerevisiae deletion strains, locus YKL068W, hits give low values 0.978 | S. cerevisiae deletion strains, locus YKL085W, strain MDH1 (second series), hits give low values 0.974 | S. cerevisiae deletion strains, locus YKL085W, strain MDH1, hits give low values 0.974 | S. cerevisiae deletion strains, locus YKL160W, strain elf1, hits give low values 0.954 | S. cerevisiae deletion strains, locus YKL190W, strain CNB1, hits give low values 0.996 | S. cerevisiae deletion strains, locus YKR001C, strain vps1, hits give low values 0.982 | S. cerevisiae deletion strains, locus YKR026C, strain gcn3, hits give low values 0.973 | S. cerevisiae deletion strains, locus YKR091W, strain srl3, hits give low values 0.96 | S. cerevisiae deletion strains, locus YLL001W, strain dnm1, hits give low values 0.994 | S. cerevisiae deletion strains, locus YLL026W, hits give low values 0.962 | S. cerevisiae deletion strains, locus YLL041C, strain sdh2, hits give low values 0.954 | S. cerevisiae deletion strains, locus YLR027C, strain aat2, hits give low values 0.965 | S. cerevisiae deletion strains, locus YLR039C, strain RIC1, hits give low values 0.934 | S. cerevisiae deletion strains, locus YLR058C, strain SHM2, hits give low values 0.968 | S. cerevisiae deletion strains, locus YLR102C, strain apc9, hits give low values 0.98 | S. cerevisiae deletion strains, locus YLR113W, strain HOG1, hits give low values 0.996 | S. cerevisiae deletion strains, locus YLR221C, strain rsa3, hits give low values 0.988 | S. cerevisiae deletion strains, locus YLR258W, strain gsy2, hits give low values 0.965 | S. cerevisiae deletion strains, locus YLR262C, strain YPT6 (second series), hits give low values 0.936 | S. cerevisiae deletion strains, locus YLR262C, strain YPT6, hits give low values 0.955 | S. cerevisiae deletion strains, locus YLR268W, strain sec22, hits give low values 0.962 | S. cerevisiae deletion strains, locus YLR320W, strain mms22, hits give low values 1 | S. cerevisiae deletion strains, locus YLR330W, strain CHS5, hits give low values 0.988 | S. cerevisiae deletion strains, locus YLR342W, strain FKS1 (second series), hits give low values 1 | S. cerevisiae deletion strains, locus YLR342W, strain FKS1, hits give low values 0.966 | S. cerevisiae deletion strains, locus YLR357W, strain rsc2, hits give low values 0.981 | S. cerevisiae deletion strains, locus YLR370C, strain arc18, hits give low values 0.947 | S. cerevisiae deletion strains, locus YLR371W, strain rom2, hits give low values 0.97 | S. cerevisiae deletion strains, locus YLR384C, strain iki3, hits give low values 0.952 | S. cerevisiae deletion strains, locus YLR418C, strain cdc73, hits give low values 0.975 | S. cerevisiae deletion strains, locus YML016C, strain PPZ1, hits give low values 0.993 | S. cerevisiae deletion strains, locus YML032C, strain rad52, hits give low values 0.979 | S. cerevisiae deletion strains, locus YML120C, strain ndi1, hits give low values 0.992 | S. cerevisiae deletion strains, locus YML124C, strain tub3, hits give low values 0.972 | S. cerevisiae deletion strains, locus YMR058W, strain fet3, hits give low values 0.952 | S. cerevisiae deletion strains, locus YMR078C, strain ctf18, hits give low values 0.972 | S. cerevisiae deletion strains, locus YMR125W, strain sto1, hits give low values 0.95 | S. cerevisiae deletion strains, locus YMR129W, hits give low values 0.967 | S. cerevisiae deletion strains, locus YMR205C, strain PFK2, hits give low values 0.983 | S. cerevisiae deletion strains, locus YMR223W, strain ubp8, hits give low values 0.988 | S. cerevisiae deletion strains, locus YMR231W, strain pep5, hits give low values 0.981 | S. cerevisiae deletion strains, locus YMR263W, strain SAP30, hits give low values 1 | S. cerevisiae deletion strains, locus YMR307W, strain GAS1, hits give low values 0.978 | S. cerevisiae deletion strains, locus YNL067W, strain RPL9B, hits give low values 0.992 | S. cerevisiae deletion strains, locus YNL071W, strain lat1, hits give low values 1 | S. cerevisiae deletion strains, locus YNL128W, strain TEP1, hits give low values 0.976 | S. cerevisiae deletion strains, locus YNL153C, strain GIM3, hits give low values 0.992 | S. cerevisiae deletion strains, locus YNL183C, strain NPR1, hits give low values 0.966 | S. cerevisiae deletion strains, locus YNL209W, strain ssb2, hits give low values 0.961 | S. cerevisiae deletion strains, locus YNL233W, strain BNI4, hits give low values 0.978 | S. cerevisiae deletion strains, locus YNL248C, strain rpa49, hits give low values 0.926 | S. cerevisiae deletion strains, locus YNL250W, strain rad50, hits give low values 0.951 | S. cerevisiae deletion strains, locus YNL271C, strain bni1, hits give low values 0.983 | S. cerevisiae deletion strains, locus YNL298W, strain CLA4, hits give low values 0.971 | S. cerevisiae deletion strains, locus YNL307C, strain MCK1, hits give low values 0.972 | S. cerevisiae deletion strains, locus YNL322C, strain KRE1 (second series), hits give low values 0.935 | S. cerevisiae deletion strains, locus YNL322C, strain KRE1, hits give low values 0.989 | S. cerevisiae deletion strains, locus YNR049C, strain mso1, hits give low values 0.957 | S. cerevisiae deletion strains, locus YNR052C, strain pop2, hits give low values 0.992 | S. cerevisiae deletion strains, locus YOL006C, strain TOP1, hits give low values 0.969 | S. cerevisiae deletion strains, locus YOL012C, strain htz1 0.749 | S. cerevisiae deletion strains, locus YOL147C, strain pex11, hits give low values 0.974 | S. cerevisiae deletion strains, locus YOR001W, strain rrp6, hits give low values 0.99 | S. cerevisiae deletion strains, locus YOR061W, strain CKA2, hits give low values 0.987 | S. cerevisiae deletion strains, locus YOR069W, strain VPS5, hits give low values 0.983 | S. cerevisiae deletion strains, locus YOR070C, strain gyp1, hits give low values 0.977 | S. cerevisiae deletion strains, locus YOR080W, strain dia2, hits give low values 0.96 | S. cerevisiae deletion strains, locus YOR083W, strain WHI5, hits give low values 0.917 | S. cerevisiae deletion strains, locus YOR106W, strain vam3, hits give low values 0.95 | S. cerevisiae deletion strains, locus YOR136W, strain idh2, hits give low values 0.978 | S. cerevisiae deletion strains, locus YOR144C, strain elg1, hits give low values 0.97 | S. cerevisiae deletion strains, locus YOR184W, strain ser1, hits give low values 0.983 | S. cerevisiae deletion strains, locus YOR231W, strain MKK1, hits give low values 0.992 | S. cerevisiae deletion strains, locus YOR265W, strain rbl2, hits give low values 0.971 | S. cerevisiae deletion strains, locus YOR270C, strain vph1, hits give low values 0.948 | S. cerevisiae deletion strains, locus YOR290C, strain snf2, hits give low values 0.949 | S. cerevisiae deletion strains, locus YOR316C, strain cot1, hits give low values 0.983 | S. cerevisiae deletion strains, locus YPL051W, strain arl3, hits give low values 0.981 | S. cerevisiae deletion strains, locus YPL055C, strain LGE1, hits give low values 0.985 | S. cerevisiae deletion strains, locus YPL078C, strain atp4, hits give low values 0.988 | S. cerevisiae deletion strains, locus YPL106C, strain sse1, hits give low values 0.944 | S. cerevisiae deletion strains, locus YPL240C, strain hsp82, hits give low values 0.969 | S. cerevisiae deletion strains, locus YPL241C, strain CIN2, hits give low values 0.983 | S. cerevisiae deletion strains, locus YPL256C, strain CLN2, hits give low values 1.04 | S. cerevisiae deletion strains, locus YPR119W, strain clb2, hits give low values 0.987 | S. cerevisiae deletion strains, locus YPR141C, strain kar3, hits give low values 0.959 | S. cerevisiae deletion strains, locus YPR163C, strain tif3, hits give low values 0.972 | S. cerevisiae deletion strains, locus YPR167C, strain met16, hits give low values 0.971 | S. cerevisiae deletion strains, strain wtn01, hits give low values 0.985 | S. cerevisiae strains, strain wild type, hits give low values 0.985
